HT1080 IDH1KD tx: kills HT-1080 cells with IDH1 knockdown. Potency, µM (doses to about 46.1 µM), for inactives: at the top dose activity, negative = toxicity, actives largely listed as cytotoxic. 2% of 360,000 active. HT-1080 IDH1 knockdown viability, ATP luminescence, 48 h. AID 686971;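 also: 0% = DMSO wells and -100% = cell-free medium wells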
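HT-1080-IDH1KD cells (IDH1 knocked down), 750/well in RPMI with 5% FBS, treated with compound 48 h at 37 degrees C. Viability by CellTiter-Glo luminescence, normalised to DMSO and no-cell wells; concentration-response curves classed.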
HT1080-NT tox: kills 2HG-producing HT-1080-NT fibrosarcoma cells | 1.6% of 360,000 active | Potency, µM (titrated, usually from 46.1 µM), for the others: at the highest dose activity, negative = less viability, hits mostly cytotoxic | AID 686970 | HT-1080-NT fibrosarcoma viability, CellTiter-Glo ATP luminescence, 48 h;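 also: NT is the 2HG producing partner of a matched IDH1 knockdown line; 0% = DMSO-treated cells and -100% = media-only wells without cells; nearly all actives have a fitted effect of over 55% in size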
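HT-1080-NT fibrosarcoma cells (2HG-overproducing), 750 cells/well in RPMI with 5% FBS, dosed after 2 h and incubated 48 h at 37C. CellTiter-Glo luminescence normalized to DMSO and no-cell wells; concentration-response curves fitted and classed.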
ATXN viability: cell viability loss in ATXN counter-screen | S2 cells (HEK-293 line with an ATXN2-luciferase reporter) viability, CellTiter-Fluor protease fluorescence, 24 h | Potency, µM (doses to about 56.7 µM), hits mostly cytotoxic | 0.49% of 400,000 active | AID 651635; also: nearly all actives have a fitted effect of over 40% in size
ATXN2 expr inh: ATXN2 expression inhibition. HEK-293 ATXN2-luciferase reporter, luminescence, 24 h. Potency, µM (series often up to 57 µM), for the others: top-dose activity change, negative = inhibition, most hits filed as inhibitors. 0.72% of 360,000 active. AID 1745845; also: % is scaled to controls: 0 for no effect and ±100 for the full control effect; nearly all actives have a fitted effect of over 55% in size
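qHTS (up to 57 uM final) was run with 24 h compound exposure of reporter cells at 37 °C. Each well was multiplexed: SteadyGlo luminescence measured ATXN2-luciferase expression after a fluorogenic Gly-Phe-AFC viability readout (25 uM final).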
KB-V1 MDR tox: kills drug-selected multidrug resistant KB-V1 cells | KB-V1 MDR cells viability, CellTiter-Glo, 72 h | AID 1347076 | Potency, µM (titrated, usually from 46.1 µM), hits mostly cytotoxic | 3.4% of 400,000 active; also: % is scaled to controls: 0 for no effect and ±100 for the full control effect; nearly all actives have a fitted effect of over 60% in size
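Following 72 h at 37 degrees C with compound, KB-V1 cell viability was read by CellTiter-Glo luminescence, medium being phenol-red-free DMEM plus 10% FBS; concentration-response parameters came from normalized, curve-fitted qHTS data.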
KB-3-1 tox: kills parental KB-3-1 adenocarcinoma cells. KB-3-1 viability, CellTiter-Glo ATP luminescence, 72 h. Potency, µM (highest dose often 46.1 µM), usual class: cytotoxic. 1.4% of 400,000 active; also: % is scaled to controls: 0 for no effect and ±100 for the full control effect; nearly all actives have a fitted effect of over 60% in size
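72 h, 37 °C compound treatment of KB-3-1 parental cells; CellTiter-Glo added, 10 min, luminescence read. Data corrected against DMSO-only plates and normalized before curve fitting.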
Active calls of the source: *; i = inactive; ? = inconclusive; . = no result given; [ ] = remark or other dose. This is a sample that favours compounds with a hit; in the whole collection about 6.2% have one here. Calls follow the shape of the dose curve; as a rule, active = well fitted curve in the direction sought with a large enough effect; inconclusive = small, poorly fitted or top-dose-only effect, or another doubt; inactive = no such curve, though single readings can be large; an effect the other way counts as inactive or inconclusive. Potency is read from the fitted curve at half-maximal effect.

SMILES	HT1080 IDH1KD tx	HT1080-NT tox	ATXN viability	ATXN2 expr inh	KB-V1 MDR tox	KB-3-1 tox
CCOC(=O)c1c(NC(C)=O)sc2c1CCC(C=NCCCN(CC)CC)=C2Sc1ccccc1	?	?	.	?	16µM*	?
CCCCCOc1ccc(Br)cc1/C(C)=N/NC1=NCCN1	5.2µM*	6.5µM*	?	?	?	?
O=C1c2ccc3c4c(ccc(c24)C(=O)N1c1cccc(O)c1)CC3	14%	3%	i	-13%	i	i
N#CCCn1cc(C(=O)Nc2ccc([N+](=O)[O-])cc2)c(-c2cc3ccccc3o2)n1	-17%	?	25µM*	.	i	i
Clc1ccc(CN(CCCNc2ncnc(NCCCc3cnc[nH]3)n2)c2ccc(Br)cn2)cc1Cl	.	.	.	.	i	?
O=C(Nc1sc2c(c1CN1CCOCC1)CCC2)c1ccc(F)cc1	8%	8%	i	10%	2.1µM*	i
C#CCn1cc(/C=N/Nc2nc3ccccc3[nH]2)c2ccccc21	?	16µM*	i	17%	i	i
Cc1ccc(S(=O)(=O)N2CCN(C(=O)c3cc(-c4cccs4)nn3-c3ccccc3)CC2)cc1	0%	-1%	i	-21%	4.6µM*	i
O=C(NC(c1ccc(Cl)cc1)c1cnccn1)C1CCN(CCOc2ccc(F)cc2)CC1 (centres undefined)	?	?	i	-14%	i	i
CCOc1ccc(NC(=S)Nc2ccc(C)c([N+](=O)[O-])c2)cc1	11%	?	i	-4%	16µM*	i
CCOC(=O)c1ccc(N2C(=O)c3n[nH]c(-c4ccco4)c3C2c2ccccc2OC)cc1 (centres undefined)	.	.	?	?	?	i
CCc1ccc(/C=C2\Oc3cc(OC(=O)N4CCOCC4)ccc3C2=O)cc1	29%	14%	i	-10%	21µM*	?
CCC(=O)Nc1ccc(-c2nnc(SCc3ccccc3)n2C)cc1	.	.	.	.	i	i
Cc1nc(C(=O)Nc2cc(Cl)ccc2Cl)nn1-c1cc(OC(C)C)c(Cl)cc1Cl	1%	?	i	1%	15µM*	i
Cc1ccc(N2C(=O)C3C4C=CC(CNC(=S)Nc5ccc(Cl)cc5)(O4)C3C2=O)cc1 (centres undefined)	-17%	-2%	i	-12%	8.2µM*	?
COc1ccc(NC(=O)c2ccc(CN3CCc4ccccc4C3)cc2)cc1OC	-17%	-24%	i	0%	8.2µM*	?
CCc1ccc2c(c1)-c1ccccc1S(=O)(=O)N2CC(=O)N1CCC(C)CC1	.	.	?	15%	i	i
O=C(N/N=C/c1cccc([N+](=O)[O-])c1)c1cccc(Br)c1	-15%	-19%	i	-13%	i	i
CC(=O)Nc1cccc(Oc2ncnc3scc(-c4ccc(C(C)C)cc4)c23)c1	?	?	i	12%	21µM*	?
CNc1nc(Cl)nc2c1ncn2-c1ccccc1	-9%	-12%	i	0%	6.5µM*	15µM*
CCSc1nc2c([nH]c3ccccc32)c(=O)n1C	23%	13%	i	5%	i	i
CCOc1cc(C(=O)Nc2cc(C)ccn2)cc(OCC)c1OCC	-23%	-17%	i	15%	i	?
CC1CCCCN1CCCNC(=O)c1ccc2c(c1)NC(=O)CN2C (centres undefined)	-3%	-8%	i	.	i	i
C=CCNCC(=O)N1N=C(c2ccc3ccccc3c2)CC1c1ccc(OC)cc1 (centres undefined)	23µM*	23µM*	i	2%	i	i
Cc1cc(C)cc(NC(=O)CSCc2cc(=O)c3cc(Cl)ccc3[nH]2)c1	.	.	?	-3%	i	i
O=C(Nc1cccc(C(F)(F)F)c1)C1CCCN1S(=O)(=O)c1cccc2nsnc12 (centres undefined)	.	.	.	?	7.3µM*	?
CCOc1ccc(NC(=S)Nc2ccc(OCC)cc2)cc1	6%	28%	i	10%	i	i
